Data on 39 compounds can be found in ChEMBL document CHEMBL3988442, “University of Dundee, Small-Polar-MMV Screening Library” (2021).

Each structure is given as a SMILES string.

The target in this assay is AMP-activated protein kinase, AMPK (Homo sapiens) (UniProt P54646+O43741+P54619+Q9UGJ0+Q9Y478+Q13131+Q9UGI9). The assay can be described thus: AMP-dependent Kinase enzyme assay. An in vitro enzyme assay that detects ADP turnover that is directly proportional to AMPK activity. This uses naive AMPK that is activated during the assay with MK-8722. Further details: scale not given: direction of the effect not stated beside the values. As to conditions: 30 µM. Type of assay: functional.
Turning to `COC(=O)N1CCCCC1C(=O)N1CCC(c2ccncc2)CC1` (centres undefined), the Percent Effect was 1.07%.
The figure for `COC(=O)c1ccc(N(C(=O)c2cccnc2C)C(C)C)c(C)c1` is -5.67%; for `Cc1nc(C)n(CC2CCCN2c2ncnc3sccc23)n1` (centres undefined) it is 1.91%.
The figure for `CN(CCc1ccccn1)C(=O)Nc1cccnc1-n1cccn1` is -3.54%.
The figure for `Cc1ccc(C(=O)NCCN2CCOCC2)cc1N(C)S(C)(=O)=O` is 4.72%; for `CN(Cc1ccc(-n2cccn2)cc1)C[C@@H]1CCCN2CCCC[C@H]12` it is 5.54%.
As to `Cc1ncn(CCNC(=O)Nc2ccc(F)c(Cl)c2)c(=O)c1C`, the Percent Effect was 2.03%.
Consider `O=C(c1cnn[nH]1)N(Cc1ccncc1)CC1CCCO1` (centres undefined), for which the Percent Effect is -5.18%.
The figure for `Oc1cc(C2CCCN(Cc3cccs3)C2)nc(-c2ccccn2)n1` (centres undefined) is 16.9%; for `N#Cc1c(N)nc2c(c1-c1c[nH]nc1C1CCCCC1)COCC2` it is 42.5%.
The figure for `CCSc1cc(C(=O)NC(C)c2cccc(N3CCOC3=O)c2)ccn1` (centres undefined) is 7.17%; for `CN(Cc1csc(-c2cccs2)n1)Cc1ncccc1C(=O)O` it is -1.78%; for `CC1(C)CC(CN2CCC3(CCC(=O)N(CCO)C3)CC2)CCO1` (centres undefined) it is -1.98%.
`Cc1cccc(NC(=O)N2CCOCC(CN(C)C)C2)c1C` (centres undefined): the Percent Effect is -2.2%.
As for `CN1CC2(CCCN(C(=O)Cc3cccc(O)c3)C2)OC1=O` (centres undefined), the Percent Effect is 8.24%.
The figure for `CN1CSC[C@H]1C(=O)N1CCC(CCc2ccccc2)CC1` is -1.47%; for `O=C(CCn1cc(Cl)cn1)N1CCC2(CC1)OCCCC2O` (centres undefined) it is -8.21%; for `Cc1cc(C)n(CCN2CCC(N(C)Cc3noc(C4CC4)n3)C2)n1` (centres undefined) it is 3.34%.
The figure for `CCn1c(C2CCCNC2)nn(CCn2cncn2)c1=O` (centres undefined) is -3.33%; for `COc1ccc(Cl)cc1C(=O)N1C[C@@H](NC(=O)N(C)C)[C@H](C(C)C)C1` it is 2.28%.
The figure for `O=C(NCc1nnc2n1CCC2)c1cn(-c2ccccc2Br)nn1` is 12%.
For the compound `COCCN(C)c1cnn(C)c(=O)c1Br`, the Percent Effect was -10.9%.
The figure for `CCC(=O)Nc1cccc(OCC(=O)N[C@@H]2C[C@H]3CC[C@@H]2C3)c1` is 3.88%; for `Cc1nc(NCc2cccnc2)cc(C2COCCN2)n1` (centres undefined) it is 3.04%.
In the case of `Cn1nccc1CN1CCOC(c2cccc(Nc3ccccn3)n2)C1` (centres undefined), the Percent Effect came to 5.54%.
Take `O=C(c1cccnc1)N1CCOC(Cc2ccccc2Cl)C1` (centres undefined): the Percent Effect came out at 11%.
The figure for `Cc1[nH]ccc1C(=O)N1CCCC(c2ccc(C(=O)O)cc2)C1` (centres undefined) is -0.307%; for `Cc1cc(C2CCCN(Cc3nnc(Cc4ccccc4)o3)C2)n[nH]1` (centres undefined) it is 18%; for `CCc1cc(=O)[nH]c(-c2ccc(NC(C)COC)nc2)n1` (centres undefined) it is -2.5%.
Consider `CC1CCN(c2ccc(C(=O)N3CCCC3c3nncn3C)cn2)CC1` (centres undefined), for which the Percent Effect was -4.84%.
The figure for `COC(=O)C1CCN(C(=O)Cn2ccc(-c3ccc(F)cc3)n2)CC1` is -0.768%; for `Cc1cc(C2CCCN(Cc3noc(Cc4ccccc4)n3)C2)n[nH]1` (centres undefined) it is 35%.
The figure for `C[C@@H]1CN(c2ccc(C#N)cn2)CC[C@@]1(O)C1CCOCC1` is -1.81%; for `Cc1cc(C)n(CCCN(C)c2cc(N(C)C)ncn2)n1` it is 0.376%.
Consider `O=C(NCC1CCOC1)c1cc(-c2cccc(Cl)c2)[nH]n1` (centres undefined), for which the Percent Effect was 7.17%.
The figure for `Cc1nn(C2CCCCC2)c2nc(C(C)(C)CN3CCOCC3)[nH]c12` is 12%; for `COc1cc2c(cc1CNCc1cccnc1-n1cccn1)OC(C)C2` (centres undefined) it is 5.16%.
The figure for `O=C1CC2(CCN(Cc3ccc(-c4ccccc4)s3)C2)C(=O)N1` (centres undefined) is 84.9%; for `CN1CCCN(c2ccc(F)cc2CNC(=O)c2cccnc2)CC1` it is 38.2%.
